This is an account of results in PubChem BioAssay.

A short description of assay [1]: optical density shifts of acrAB sulA E. coli – strain DRC41, OD650, 48 h, E. coli filamentation inducer project, primary screen (AID 1152).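 Further: E. coli MC1000 strain DRC41 lacking acrAB efflux pump and sulA.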 Particulars: higher = more signal, called active from +8 up or from −8 down.
Assay [2] can be described thus: probe aLefty1 binding on compound microarray – biochemical, small-molecule microarray, 635/667 nm fluorescence, primary screen (AID 1153).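 Further: score merges spot fluorescence with signal-to-noise ratio from the scanned slide images.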 Particulars: higher = more signal.
The nature of assay [3]: plasmodial surface anion channel blockers, osmotic lysis – cell-based, P. falciparum Indochina, OD700, 1 h, primary screen (AID 1154). Conditions: P. falciparum Indochina infected RBC osmotic lysis, higher = more signal, called active from +8 up or from −8 down.
Assay [4] is described as follows: plasmodial surface anion channel blockers, osmotic lysis – cell-based, P. falciparum Indochina, OD700, 2 h, primary screen (AID 1155).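 Further: lysis reports solute entry through the parasite surface anion channel PSAC.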 Particulars: P. falciparum Indochina infected erythrocytes, higher = more signal, called active from +8 up or from −8 down.
A short description of assay [5]: changes in parasitized red cell lysis, either direction – P. falciparum Indochina, OD700, 3 h, PSAC antagonist project, primary screen (AID 1156). Particulars: P. falciparum-infected erythrocytes, osmotic lysis, higher = more signal, called active from +8 up or from −8 down.
Assay [6] is described as follows: plasmodial surface anion channel blockers, osmotic lysis – cell-based, P. falciparum Indochina, OD700, 18 h, primary screen (AID 1157). Particulars: P. falciparum Indochina infected erythrocytes, osmotic lysis OD700, 18 h; higher = more signal, called active from +8 up or from −8 down.
Assay [7] can be described thus: S6 kinase pathway phospho-S6 level changes – cell-based, A549, cytoblot, luminescence, serum-stimulated, primary screen (AID 1158).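 Further: serum-stimulated A549 lung adenocarcinoma cells; signal is phosphorylated S6 detected by cytoblot immunostaining with HRP secondary.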 Conditions: 5 h, higher = more signal.
The target in assay [8] is NADPH oxidase 2 (Homo sapiens) (UniProt P04839). Put plainly: compounds shifting NOX2 Amplex Red fluorescence – cell-based, HEK293-NOX2, PMA-stimulated, NOX inhibitor project, primary screen (AID 1159). Further: test concentration not given here. Conditions: 45 min, higher = more signal, called active from +8 up or from −8 down.
NADPH oxidase 2 (Homo sapiens), sequence (P04839 whole entry, looked up): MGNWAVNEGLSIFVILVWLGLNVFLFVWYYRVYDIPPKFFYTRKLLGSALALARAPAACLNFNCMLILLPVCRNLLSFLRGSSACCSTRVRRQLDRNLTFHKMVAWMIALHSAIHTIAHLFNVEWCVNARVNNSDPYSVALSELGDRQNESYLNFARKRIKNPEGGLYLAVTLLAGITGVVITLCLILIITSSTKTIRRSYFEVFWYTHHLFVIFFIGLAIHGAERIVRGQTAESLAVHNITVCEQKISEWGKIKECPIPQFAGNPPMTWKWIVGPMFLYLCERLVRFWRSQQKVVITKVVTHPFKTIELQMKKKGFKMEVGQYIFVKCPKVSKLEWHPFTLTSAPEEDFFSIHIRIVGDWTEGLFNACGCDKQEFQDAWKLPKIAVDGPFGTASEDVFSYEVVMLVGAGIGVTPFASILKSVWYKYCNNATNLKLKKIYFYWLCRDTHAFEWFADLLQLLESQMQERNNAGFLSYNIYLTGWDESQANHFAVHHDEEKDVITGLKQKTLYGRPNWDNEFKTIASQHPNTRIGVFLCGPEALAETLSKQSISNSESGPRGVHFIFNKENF
Assay [9] concerns the target NADPH oxidase 4 (Homo sapiens) (UniProt Q9NPH5). Put plainly: compounds shifting NOX4 Amplex Red fluorescence – cell-based, HEK293-NOX4, tetracycline-induced, NOX inhibitor project, primary screen (AID 1160). Particulars: HEK293-NOX4, Amplex Red H2O2 fluorescence, 45 min; higher = more signal, called active from +8 up or from −8 down.
Assay [10] deals with NADPH oxidase 5 (Homo sapiens) (UniProt Q96PH1). Put plainly: compounds shifting NOX5 Amplex Red fluorescence – cell-based, HEK293-NOX5, NOX inhibitor project, primary screen (AID 1161). Conditions: HEK293-NOX5, ionomycin, 45 min, higher = more signal.
NADPH oxidase 5 (Homo sapiens), sequence (Q96PH1 whole entry, looked up): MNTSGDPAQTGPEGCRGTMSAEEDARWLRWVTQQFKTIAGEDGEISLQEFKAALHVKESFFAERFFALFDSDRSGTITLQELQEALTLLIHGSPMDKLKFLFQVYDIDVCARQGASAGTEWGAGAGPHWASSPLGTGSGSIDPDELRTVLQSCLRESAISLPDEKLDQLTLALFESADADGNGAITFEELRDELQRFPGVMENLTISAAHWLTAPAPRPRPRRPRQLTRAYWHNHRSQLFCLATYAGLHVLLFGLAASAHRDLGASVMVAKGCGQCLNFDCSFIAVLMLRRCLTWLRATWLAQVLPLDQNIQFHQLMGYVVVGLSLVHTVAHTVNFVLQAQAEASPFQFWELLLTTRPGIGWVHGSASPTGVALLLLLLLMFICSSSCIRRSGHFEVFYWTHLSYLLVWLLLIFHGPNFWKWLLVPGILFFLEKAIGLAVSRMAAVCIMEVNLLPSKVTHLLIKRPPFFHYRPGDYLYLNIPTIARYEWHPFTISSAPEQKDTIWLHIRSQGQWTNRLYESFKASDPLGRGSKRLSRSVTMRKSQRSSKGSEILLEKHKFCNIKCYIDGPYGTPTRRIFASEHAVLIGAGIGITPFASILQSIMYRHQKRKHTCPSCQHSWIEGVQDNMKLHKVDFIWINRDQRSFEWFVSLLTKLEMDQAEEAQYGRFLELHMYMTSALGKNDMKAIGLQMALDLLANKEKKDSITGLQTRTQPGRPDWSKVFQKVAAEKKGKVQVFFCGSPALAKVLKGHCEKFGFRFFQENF
Assay [11] can be described thus: compound effects on lung adenocarcinoma cell viability – A549, calcein-AM fluorescence, 48 h, basal, profiling panel (AID 1162). Further: test concentration not given here. Particulars: higher = more signal.
The nature of assay [12]: compound effects on differentiated 3T3-L1 adipocyte viability – cell-based, 3T3-L1 adipocytes, calcein-AM fluorescence, 48 h, basal, profiling panel (AID 1163). Further: test concentration not given here. Particulars: 3T3-L1 adipocytes viability, higher = more signal.
Assay [13] can be described thus: compound effects on hepatocellular carcinoma cell viability – HepG2, calcein-AM fluorescence, 48 h, basal, profiling panel (AID 1164). Further: test concentration not given here. Particulars: higher = more signal.
Assay [14] can be described thus: compound effects on multiple myeloma cell viability – MM1S, calcein-AM fluorescence, 48 h, basal, profiling panel (AID 1165). Further: test concentration not given here. Conditions: higher = more signal.
Assay [15] in a line: calcein-AM signal in unstimulated myeloma cells – cell-based, calcein-AM fluorescence, 48 h, PK04 Diversity Set, profiling panel (AID 1166).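 Further: cells grown under basal conditions without added stimulus; test concentration not given here.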 Particulars: RPMI8226 myeloma viability, higher = more signal.
The nature of assay [16]: JC-1 mitochondrial signal, unstimulated HepG2 cells – cell-based, JC-1 fluorescence, 24 h, 100 nL compound, profiling panel (AID 1167). Further: test concentration not given here. Particulars: HepG2 mitochondrial potential, higher = more signal.
Assay [17] can be described thus: JC-1 mitochondrial signal, unstimulated adipocytes – cell-based, JC-1 fluorescence, 3T3-L1 adipocytes, 24 h, 100 nL compound, profiling panel (AID 1168). Further: test concentration not given here. Particulars: JC-1 mitochondrial fluorescence, higher = more signal, called active from +8 up or from −8 down.
Assay [18] is described as follows: JC-1 mitochondrial signal, unstimulated myeloma cells – cell-based, JC-1 fluorescence, RPMI8226, 24 h, 100 nL compound, profiling panel (AID 1169). Further: test concentration not given here. Particulars: JC-1 mitochondrial potential fluorescence, higher = more signal.
A short description of assay [19]: JC-1 mitochondrial signal, unstimulated MM1S myeloma – cell-based, JC-1 fluorescence, 24 h, 100 nL compound, profiling panel (AID 1170). Further: test concentration not given here. Conditions: MM1S mitochondrial potential, higher = more signal.
Assay [20] is described as follows: resazurin metabolic signal in A549 cells – cell-based, resazurin fluorescence, 24 h, PK04 Diversity Set, profiling panel (AID 1171). Further: test concentration not given here. Conditions: A549 viability, higher = more signal, called active from +8 up or from −8 down. A general note: Resazurin is reduced to fluorescent resorufin, in cell work by metabolically active cells.

The source made the active and inactive calls.

NADPH oxidase 4 (Homo sapiens), sequence (Q9NPH5 whole entry, looked up): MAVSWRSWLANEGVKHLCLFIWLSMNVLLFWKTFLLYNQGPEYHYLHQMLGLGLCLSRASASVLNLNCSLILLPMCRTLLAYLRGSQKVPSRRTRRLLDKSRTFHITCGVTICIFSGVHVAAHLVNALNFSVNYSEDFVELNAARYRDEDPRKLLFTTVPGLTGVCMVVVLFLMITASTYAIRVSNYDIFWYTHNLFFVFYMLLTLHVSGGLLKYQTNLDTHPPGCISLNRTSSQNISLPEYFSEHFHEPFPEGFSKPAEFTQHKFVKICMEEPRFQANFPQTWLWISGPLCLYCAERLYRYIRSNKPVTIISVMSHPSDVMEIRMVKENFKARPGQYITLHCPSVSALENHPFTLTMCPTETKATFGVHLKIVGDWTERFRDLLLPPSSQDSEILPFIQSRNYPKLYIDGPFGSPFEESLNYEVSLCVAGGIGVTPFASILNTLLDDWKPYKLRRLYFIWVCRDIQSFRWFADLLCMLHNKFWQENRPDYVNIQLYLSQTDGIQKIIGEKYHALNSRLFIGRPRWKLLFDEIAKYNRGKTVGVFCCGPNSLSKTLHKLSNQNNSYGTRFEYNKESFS

Consider `C#CCCCON=C1C[C@@H](O)[C@@H](O)[C@@H]2[C@@H]3C(=O)N(c4cccc(Oc5ccccc5)c4)C(=O)[C@@H]3CC[C@H]12`, for which the z-score was 0.496 (inactive) in assay [1]; 1.7 (inactive) in assay [3]; 0.977 (inactive) in [4]; 0.773 (inactive) in assay [5]; 0.232 (inactive) in assay [6]; -0.203 in assay [7]. Moreover, the z-score in assay [8] was -0.683 (inactive); in assay [9], 0.186 (inactive); in assay [10] it was -0.676; in assay [11], 1.08; in assay [12] it was 0.139; in assay [13] it was 0.411. For the same molecule, the z-score was 0.632 in [14]; 0.116 in [15]; 0.862 in assay [16]; 0.57 (inactive) in [17]; -0.263 in [18]; -1.29 in assay [19]. Besides, the z-score in [20] is 0.19 (inactive). In assay [2], this molecule came in with a composite z-score of 0.042.

On to `C#CCCCON=C1C[C@@H](O)[C@@H](O)[C@@H]2[C@@H]3C(=O)N(CC)C(=O)[C@@H]3CC[C@@H]12`, for which the z-score in assay [1] was -0.229 (inactive); in assay [3] it was 0.299 (inactive); in assay [4] it was 0.363 (inactive); in assay [5], -0.26 (inactive); in assay [6], -0.0637 (inactive); in assay [7], -0.595. In addition, the z-score was 0.275 (inactive) in [8]; 0.764 (inactive) in assay [9]; -0.64 in assay [10]; -0.36 in [11]; -0.843 in assay [12]; 0.075 in assay [13]. Further, the z-score was 0.0133 in assay [14]; 0.338 in assay [15]; -0.836 in assay [16]; -1.26 (inactive) in assay [17]; -0.0744 in assay [18]; -0.312 in assay [19]. In assay [20], the z-score was -0.526 (inactive). The composite z-score in assay [2] is -0.243.

For `COc1cccc([C@H]2Oc3ccc(OC)cc3C(=NO[C@H](C)c3cn([C@H](CO)Cc4ccccc4)nn3)[C@@H]2O)c1`, the z-score in assay [1] was 0.348 (inactive); in assay [3] it was 1.38 (inactive); in [4] it was 0.0637 (inactive); in [5] it was 0.151 (inactive); in assay [6] it was 0.22 (inactive); in assay [7], -0.16. Moreover, the z-score in assay [8] is -0.809 (inactive); in assay [9], 0.364 (inactive); in assay [10], -0.781; in [11], -0.16; in [12] it was 0.131; in assay [13], -0.489. The z-score in [14] was -0.0922; in assay [15], -0.719; in assay [16] it was -1.81; in assay [17] it was -3.16 (inactive); in [18], -0.0494; in assay [19], -0.252. Moreover, the z-score in [20] was 0.286 (inactive). In addition, in [2], the composite z-score is -0.142.

`COc1ccc(O[C@@H]2[C@H](O)CO[C@H]2C=Cc2ccccc2)cc1`: the z-score was -0.164 (inactive) in assay [1]; 1.65 (inactive) in assay [3]; -0.518 (inactive) in [4]; -0.433 (inactive) in [5]; -0.323 (inactive) in assay [6]; 0.243 in assay [7]. The z-score was 0.335 (inactive) in assay [8]; -0.426 (inactive) in assay [9]; -0.102 in [10]; 0.576 in [11]; 0.759 in assay [12]; 0.898 in assay [13]. In addition, the z-score in assay [14] was -0.418; in assay [15] it was -0.483; in assay [16], 0.364; in assay [17] it was 0.0785 (inactive); in assay [18] it was 0.868; in assay [19] it was -0.121. Moreover, the z-score in assay [20] is -1.44 (inactive). The molecule also had a composite z-score in assay [2] of -0.237.
